SMILES strings stand for the structures. About 14,000 (4.5%) of roughly 310,000 compounds showed an effect of 50% or more. The effect is printed as a negative number. What follows is part of a selection rich in strong results, with near analogues and random picks from the rest.
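Also: peak tail current of the secondary pulse compared with the same well before compound.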

The target of this test is human ether-à-go-go-related gene (hERG) potassium channel (human, UniProt Q12809). Description: primary screen, population patch clamp on CHO cells stably expressing hERG; higher = less effect of the substance.
Chain of human ether-à-go-go-related gene (hERG) potassium channel (Q12809 whole entry, looked up): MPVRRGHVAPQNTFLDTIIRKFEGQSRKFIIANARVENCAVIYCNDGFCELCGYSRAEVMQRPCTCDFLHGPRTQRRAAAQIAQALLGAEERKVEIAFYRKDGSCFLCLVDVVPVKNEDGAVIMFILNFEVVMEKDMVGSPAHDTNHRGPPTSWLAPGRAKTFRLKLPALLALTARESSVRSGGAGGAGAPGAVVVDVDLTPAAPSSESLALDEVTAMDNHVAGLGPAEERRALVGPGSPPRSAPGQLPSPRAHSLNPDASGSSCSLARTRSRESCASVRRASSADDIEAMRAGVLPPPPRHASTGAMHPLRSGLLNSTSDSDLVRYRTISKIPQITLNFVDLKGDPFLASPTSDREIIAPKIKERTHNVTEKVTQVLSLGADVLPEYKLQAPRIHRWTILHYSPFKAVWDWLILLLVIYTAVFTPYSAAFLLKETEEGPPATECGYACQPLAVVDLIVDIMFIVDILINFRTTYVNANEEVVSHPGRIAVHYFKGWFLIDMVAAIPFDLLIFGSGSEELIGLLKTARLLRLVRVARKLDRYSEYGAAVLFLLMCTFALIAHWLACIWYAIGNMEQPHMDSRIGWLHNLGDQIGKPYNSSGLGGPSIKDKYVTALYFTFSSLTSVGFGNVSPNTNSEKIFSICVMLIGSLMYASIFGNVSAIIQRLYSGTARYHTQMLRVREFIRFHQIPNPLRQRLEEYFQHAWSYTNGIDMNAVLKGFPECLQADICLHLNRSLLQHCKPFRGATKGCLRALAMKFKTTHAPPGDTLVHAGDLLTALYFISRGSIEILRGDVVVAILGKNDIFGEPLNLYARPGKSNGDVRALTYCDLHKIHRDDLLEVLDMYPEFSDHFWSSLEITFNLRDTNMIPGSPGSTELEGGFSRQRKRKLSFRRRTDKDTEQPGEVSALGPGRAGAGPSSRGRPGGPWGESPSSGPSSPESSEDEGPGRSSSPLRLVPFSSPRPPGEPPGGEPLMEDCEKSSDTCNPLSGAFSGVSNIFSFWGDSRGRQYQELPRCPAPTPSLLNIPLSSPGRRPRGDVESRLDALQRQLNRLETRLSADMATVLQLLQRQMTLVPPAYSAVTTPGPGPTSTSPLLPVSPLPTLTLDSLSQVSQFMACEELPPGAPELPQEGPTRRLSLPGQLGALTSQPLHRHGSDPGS
As for `C[C@@H]1CN(C(=O)c2cc(COc3cccc(C(F)(F)F)c3)on2)C[C@H](C)O1`, the “hERG current change (%, negative = inhibition) at 10uM” value stood at 8.11%. Turning to `O=C(CCCN1C(=O)c2ccccc2C1=O)N1CCC(c2ccccc2)C1` (stereo not shown), the “hERG current change (%, negative = inhibition) at 10uM” value was -58.6%. The figure for `Cn1cc(CN2CCN(Cc3ccccc3)C(CCO)C2)c(-c2ccccc2)n1` (stereo not shown) is -37.9%; for `CC(C)C(NC(=O)OCc1ccccc1)C(=O)OCC(=O)N1C(C)CCCC1C` (stereo not shown) it is 4.95%; for `O=C(OCc1ccccc1F)c1cc([N+](=O)[O-])ccc1N1CCOCC1` it is -47.9%. `O=C(Nc1cccc(F)c1)c1cc(S(=O)(=O)N2CCOCC2)ccc1N1CCCC1`: the “hERG current change (%, negative = inhibition) at 10uM” value stood at -34.2%. Regarding `CCN1CCN(c2nc3c(C)cccn3c(=O)c2/C=C(\C#N)S(=O)(=O)c2ccc(C)cc2)CC1`, the “hERG current change (%, negative = inhibition) at 10uM” value is -62.9%. With `CCn1cc(C(=O)N2CCN(Cc3ccc4c(c3)OCO4)CC2)c(=O)c2ccc(C)nc21`, the “hERG current change (%, negative = inhibition) at 10uM” value is reported as -1.84%. The figure for `O=C(CCC(=O)N1CCOc2ccc(Cl)cc21)NCc1ccccc1` is -21.7%; for `C=CCN1C(=Nc2cccnc2)SCC1(O)c1ccc(C)cc1` (stereo not shown) it is 4.64%. Regarding `COc1ccc(Br)cc1CNC(C)c1ccccc1` (stereo not shown), the “hERG current change (%, negative = inhibition) at 10uM” value was -19.8%. To `O=C(CC1C(=O)NCCN1CC1CCCCC1)NCc1ccccc1Cl` (stereo not shown) belongs -5.9%; to `CC(=O)Nc1ccc(NC(=O)C(C)OC(=O)CNC(=O)c2sc3ccccc3c2Cl)cc1` (stereo not shown), 18.6%; to `COc1ccc(OC)c(NC(=O)C2CC(=O)N(c3ccc(Br)cc3)C2)c1` (stereo not shown), -33.6%. `Cc1ccc(OCCNCc2ccccc2)c(C)c1.O=C(O)C(=O)O`: the “hERG current change (%, negative = inhibition) at 10uM” value is -6.1%. The figure for `O=C(NCc1ccco1)c1cc2cc3ccc(Cl)cc3nc2o1` is 4.32%; for `CC(=O)Nc1ccc(CN2CCC(Oc3ccc(C(=O)N4CCCC4)cc3)CC2)cc1` it is -21.3%; for `Cc1ccc(CN2CC(C(=O)N(C)CC(=O)Nc3cccc(F)c3)CC2=O)cc1` (stereo not shown) it is -7.16%. On to `O=C(Nc1cc(F)ccc1F)N1CCN(c2ccnc3cc(Cl)ccc23)CC1`, for which the “hERG current change (%, negative = inhibition) at 10uM” value is reported as -66.4%. On to `COc1ccc(S(=O)(=O)N2CCC(C(=O)NCCN3CCOCC3)CC2)cc1`, for which the “hERG current change (%, negative = inhibition) at 10uM” value is reported as 14.2%. In the case of `CC(C)(C)NS(=O)(=O)c1cc(C(=O)O)ccc1Cl`, the “hERG current change (%, negative = inhibition) at 10uM” value is reported as 4.6%. As for `c1ccc(CSc2ccc(-c3cccnc3)nn2)nc1`, the “hERG current change (%, negative = inhibition) at 10uM” value is on record as 6.82%. The figure for `COc1ccccc1/C=C/C=N/N1CCN(c2ccccn2)CC1` is -2.4%. To `O=C(COC(=O)c1cc(NS(=O)(=O)c2cccs2)ccc1O)Nc1ccc(F)c(F)c1F` belongs 4.87%. Turning to `O=C(NC(Cc1ccccc1)C(=O)O)/C(=C/c1cccc([N+](=O)[O-])c1)NC(=O)c1ccco1` (stereo not shown), the “hERG current change (%, negative = inhibition) at 10uM” value is -11.4%. The figure for `O=C(Cc1ccccc1)NCCS(=O)(=O)N1CCN(c2cccc(Cl)c2)CC1` is -82.8%; for `NC(=O)COC(=O)c1ccc(-c2ccccc2)cc1` it is 14.2%; for `CCS(=O)(=O)Nc1ccc(C2=NN(C(=O)c3ccco3)C(c3cccs3)C2)cc1` (stereo not shown) it is -1.38%. As to `CCN1CCN(CCCNC(=O)c2ccc(NC(=O)C3=CSCCO3)cc2)CC1`, the “hERG current change (%, negative = inhibition) at 10uM” value is 19.9%. As for `Cc1ccc(Cn2c(=N)n(CC(O)c3ccco3)c3ccccc32)cc1.Cl` (stereo not shown), the “hERG current change (%, negative = inhibition) at 10uM” value is -64.5%.

In the case of `NC(=O)c1ccsc1NC(=O)COC(=O)c1ccc(Cl)c(N)c1`, the “hERG current change (%, negative = inhibition) at 10uM” value is on record as -3.1%. For the molecule `CCOC(=O)C1CCN(c2ncnc3c2cnn3C)CC1`, the “hERG current change (%, negative = inhibition) at 10uM” value is given as 6.3%.

Regarding `Cc1ccc(SCn2nnc3ccccc3c2=O)c(C)c1`, the “hERG current change (%, negative = inhibition) at 10uM” value is -33.8%.

In the case of `CCN(CC)CCOC(=O)c1ccc(Cl)cc1.Cl`, the “hERG current change (%, negative = inhibition) at 10uM” value was found to be -42.7%. With `Cc1cc(C)c2nc(C(F)(F)F)nc(N3CCN(C(=O)c4ccco4)CC3)c2c1`, the “hERG current change (%, negative = inhibition) at 10uM” value was 6.1%. To `OCCNc1nc(Cl)nc(NCc2ccco2)n1` belongs 8.89%; to `COc1ccc(CN2CCCC(CO)(Cc3ccc(F)cc3)C2)c(OC)c1OC` (stereo not shown), -71.1%; to `Cc1cc(C)c(S(=O)(=O)NCc2cccnc2)c(C)c1`, -2.97%.

As to `CCc1ccc(CN(C(=O)c2cc3ccccc3oc2=O)C2CCS(=O)(=O)C2)cc1` (stereo not shown), the “hERG current change (%, negative = inhibition) at 10uM” value is recorded as -56.5%. Turning to `COc1cc(C(=S)N2CCOCC2)cc(OC)c1OC(=O)c1ccc([N+](=O)[O-])cc1[N+](=O)[O-]`, the “hERG current change (%, negative = inhibition) at 10uM” value is -4.69%. Turning to `Cc1cc(C)c(CN2CCC(n3nccc3NC(=O)C3CCOC3)CC2)cc1C` (stereo not shown), the “hERG current change (%, negative = inhibition) at 10uM” value was -19%.

As for `CCC(C)CCN1C(Nc2ccccc2)=NC[C@@H]1C` (stereo partly shown), the “hERG current change (%, negative = inhibition) at 10uM” value was determined as -4.88%. As to `Cc1ccc(C(=O)OCC(=O)c2ccc(S(=O)(=O)N3CCCCC3)cc2)o1`, the “hERG current change (%, negative = inhibition) at 10uM” value turned out to be -20.3%. For `CC(/C=C1\SC(=S)N(CCC(=O)Nc2cccc(C(=O)O)c2)C1=O)=C\c1ccccc1`, the “hERG current change (%, negative = inhibition) at 10uM” value is on record as 10.9%. To `Cl.c1ccc(OCCN2C3=NCCN3c3ccccc32)cc1` belongs -73.3%; to `O=C(c1ccco1)N(CCC(c1ccccc1)c1ccco1)Cc1ccccc1` (stereo not shown), -14.8%.

The record behind these values is article PMC4336329 (PLoS ONE, 2015).
